Among all 5,500 compounds or so, about 2,000 (36%) were called active. Another 18% or so got no clear call; they are omitted. Rule as the data show it: active = normalized growth mostly below about 0.91 (no sharp cut-off); inconclusive = no clear call, values can overlap the other calls; inactive = mostly above about 0.92. Some of the results follow.
Assay: chemical genetic growth profiling, strain panel (AID 1159580);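 also: tested at 20 µM; growth read once vehicle control cultures reached saturation at 30 °C; 1 = growth at the plate median or of vehicle wells; lower values mean less growth of the strain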
Conditions: growth OD

Measured: normalized growth

COc1c(C)c2c(c(O)c1C/C=C(\C)CCC(=O)O)C(=O)OC2
active: S. cerevisiae deletion strains, locus YKL009W, strain mrt4, active compounds read low 0.561 | S. cerevisiae deletion strains, locus YKL068W, active compounds read low 0.72 | S. cerevisiae deletion strains, locus YKL085W, strain MDH1 (second series), active compounds read low 0.279 | S. cerevisiae deletion strains, locus YKL085W, strain MDH1, active compounds read low 0.279 | S. cerevisiae deletion strains, locus YKL160W, strain elf1, active compounds read low 0.596 | S. cerevisiae deletion strains, locus YKR001C, strain vps1, active compounds read low 0.493 | S. cerevisiae deletion strains, locus YKR026C, strain gcn3, active compounds read low 0.648 | S. cerevisiae deletion strains, locus YKR091W, strain srl3, active compounds read low 0.763 | S. cerevisiae deletion strains, locus YLL001W, strain dnm1, active compounds read low 0.398 | S. cerevisiae deletion strains, locus YLL026W, active compounds read low 0.533 | S. cerevisiae deletion strains, locus YLL041C, strain sdh2, active compounds read low 0.822 | S. cerevisiae deletion strains, locus YLR027C, strain aat2, active compounds read low 0.514 | S. cerevisiae deletion strains, locus YLR039C, strain RIC1, active compounds read low 0.504 | S. cerevisiae deletion strains, locus YLR058C, strain SHM2, active compounds read low 0.844 | S. cerevisiae deletion strains, locus YLR102C, strain apc9, active compounds read low 0.813 | S. cerevisiae deletion strains, locus YLR113W, strain HOG1, active compounds read low 0.189 | S. cerevisiae deletion strains, locus YLR221C, strain rsa3, active compounds read low 0.376 | S. cerevisiae deletion strains, locus YLR258W, strain gsy2, active compounds read low 0.532 | S. cerevisiae deletion strains, locus YLR262C, strain YPT6 (second series), active compounds read low 0.415 | S. cerevisiae deletion strains, locus YLR262C, strain YPT6, active compounds read low 0.467 | S. cerevisiae deletion strains, locus YLR268W, strain sec22, active compounds read low 0.612 | S. cerevisiae deletion strains, locus YLR320W, strain mms22, active compounds read low 0.443 | S. cerevisiae deletion strains, locus YLR330W, strain CHS5, active compounds read low 0.878 | S. cerevisiae deletion strains, locus YLR342W, strain FKS1 (second series), active compounds read low 0.669 | S. cerevisiae deletion strains, locus YLR342W, strain FKS1, active compounds read low 0.442 | S. cerevisiae deletion strains, locus YLR357W, strain rsc2, active compounds read low 0.779 | S. cerevisiae deletion strains, locus YLR370C, strain arc18, active compounds read low 0.435 | S. cerevisiae deletion strains, locus YLR418C, strain cdc73, active compounds read low 0.816 | S. cerevisiae deletion strains, locus YML032C, strain rad52, active compounds read low 0.626 | S. cerevisiae deletion strains, locus YML120C, strain ndi1, active compounds read low 0.406 | S. cerevisiae deletion strains, locus YML124C, strain tub3, active compounds read low 0.737 | S. cerevisiae deletion strains, locus YMR058W, strain fet3, active compounds read low 0.587 | S. cerevisiae deletion strains, locus YMR078C, strain ctf18, active compounds read low 0.843 | S. cerevisiae deletion strains, locus YMR125W, strain sto1, active compounds read low 0.635 | S. cerevisiae deletion strains, locus YMR129W, active compounds read low 0.571 | S. cerevisiae deletion strains, locus YMR205C, strain PFK2, active compounds read low 0.497 | S. cerevisiae deletion strains, locus YMR223W, strain ubp8, active compounds read low 0.732 | S. cerevisiae deletion strains, locus YMR231W, strain pep5, active compounds read low 0.358 | S. cerevisiae deletion strains, locus YMR263W, strain SAP30, active compounds read low 0.765 | S. cerevisiae deletion strains, locus YNL067W, strain RPL9B, active compounds read low 0.782 | S. cerevisiae deletion strains, locus YNL071W, strain lat1, active compounds read low 0.531 | S. cerevisiae deletion strains, locus YNL153C, strain GIM3, active compounds read low 0.811 | S. cerevisiae deletion strains, locus YNL183C, strain NPR1, active compounds read low 0.0633 | S. cerevisiae deletion strains, locus YNL209W, strain ssb2, active compounds read low 0.653 | S. cerevisiae deletion strains, locus YNL233W, strain BNI4, active compounds read low 0.777 | S. cerevisiae deletion strains, locus YNL248C, strain rpa49, active compounds read low 0.417 | S. cerevisiae deletion strains, locus YNL250W, strain rad50, active compounds read low 0.39 | S. cerevisiae deletion strains, locus YNL271C, strain bni1, active compounds read low 0.335 | S. cerevisiae deletion strains, locus YNL298W, strain CLA4, active compounds read low 0.328 | S. cerevisiae deletion strains, locus YNL307C, strain MCK1, active compounds read low 0.295 | S. cerevisiae deletion strains, locus YNL322C, strain KRE1 (second series), active compounds read low 0.507 | S. cerevisiae deletion strains, locus YNL322C, strain KRE1, active compounds read low 0.877 | S. cerevisiae deletion strains, locus YNR049C, strain mso1, active compounds read low 0.607 | S. cerevisiae deletion strains, locus YNR052C, strain pop2, active compounds read low 0.75 | S. cerevisiae deletion strains, locus YOL147C, strain pex11, active compounds read low 0.675 | S. cerevisiae deletion strains, locus YOR001W, strain rrp6, active compounds read low 0.582 | S. cerevisiae deletion strains, locus YOR069W, strain VPS5, active compounds read low 0.911 | S. cerevisiae deletion strains, locus YOR070C, strain gyp1, active compounds read low 0.583 | S. cerevisiae deletion strains, locus YOR080W, strain dia2, active compounds read low 0.841 | S. cerevisiae deletion strains, locus YOR083W, strain WHI5, active compounds read low 0.581 | S. cerevisiae deletion strains, locus YOR106W, strain vam3, active compounds read low 0.442 | S. cerevisiae deletion strains, locus YOR144C, strain elg1, active compounds read low 0.681 | S. cerevisiae deletion strains, locus YOR184W, strain ser1, active compounds read low 0.345 | S. cerevisiae deletion strains, locus YOR231W, strain MKK1, active compounds read low 0.171 | S. cerevisiae deletion strains, locus YOR265W, strain rbl2, active compounds read low 0.691 | S. cerevisiae deletion strains, locus YOR270C, strain vph1, active compounds read low 0.298 | S. cerevisiae deletion strains, locus YOR290C, strain snf2, active compounds read low 0.359 | S. cerevisiae deletion strains, locus YOR316C, strain cot1, active compounds read low 0.82 | S. cerevisiae deletion strains, locus YPL051W, strain arl3, active compounds read low 0.552 | S. cerevisiae deletion strains, locus YPL055C, strain LGE1, active compounds read low 0.589 | S. cerevisiae deletion strains, locus YPL078C, strain atp4, active compounds read low 0.485 | S. cerevisiae deletion strains, locus YPL106C, strain sse1, active compounds read low 0.661 | S. cerevisiae deletion strains, locus YPL240C, strain hsp82, active compounds read low 0.568 | S. cerevisiae deletion strains, locus YPL256C, strain CLN2, active compounds read low 0.18 | S. cerevisiae deletion strains, locus YPR119W, strain clb2, active compounds read low 0.815 | S. cerevisiae deletion strains, locus YPR141C, strain kar3, active compounds read low 0.575 | S. cerevisiae deletion strains, locus YPR163C, strain tif3, active compounds read low 0.547 | S. cerevisiae deletion strains, locus YPR167C, strain met16, active compounds read low 0.739 | S. cerevisiae deletion strains, strain wtn01, active compounds read low 0.684 | S. cerevisiae strains, strain wild type, active compounds read low 0.819
inactive: S. cerevisiae deletion strains, locus YKL190W, strain CNB1, active compounds read low 0.921 | S. cerevisiae deletion strains, locus YLR371W, strain rom2, active compounds read low 0.955 | S. cerevisiae deletion strains, locus YLR384C, strain iki3, active compounds read low 0.983 | S. cerevisiae deletion strains, locus YML016C, strain PPZ1, active compounds read low 0.992 | S. cerevisiae deletion strains, locus YMR307W, strain GAS1, active compounds read low 0.8 | S. cerevisiae deletion strains, locus YNL128W, strain TEP1, active compounds read low 0.868 | S. cerevisiae deletion strains, locus YOL006C, strain TOP1, active compounds read low 0.934 | S. cerevisiae deletion strains, locus YOL012C, strain htz1 0.529 | S. cerevisiae deletion strains, locus YOR061W, strain CKA2, active compounds read low 0.945 | S. cerevisiae deletion strains, locus YOR136W, strain idh2, active compounds read low 0.922 | S. cerevisiae deletion strains, locus YPL241C, strain CIN2, active compounds read low 0.967

Reference: PubChem BioAssay AID1159580 (chemical genetic matrix, 2015)
